# According to PubChem BioAssay AID651812 (National Center for Advancing Translational Sciences (NCATS), 2012):
# Among all 2,100 compounds or so, about 650 (31%) were called active. About 16% were inconclusive and are not listed. Some of the results follow. Unmarked numbers belong to inactive results. The call rests on the fitted dose curve; in most records, active means well fitted inhibition curve with a large enough effect; inconclusive means small, poorly fitted or top-dose-only effect; inactive means flat fitted curve, though single readings scatter.
# Assay: qHTS for inhibitors of Vif-A3G interactions: Cherry picks; further: nearly all actives have a fitted effect of over 80% in size; on activity, negative = fluorescence increase: % of control where 0% means no effect
# Conditions: HeLa A3G-eYFP + Vif (tagged APOBEC3G with the HIV-1 protein that degrades it), 24 h; Potency: eYFP fluorescence increase; series mostly up to 36.9 µM; activity, negative = fluorescence increase: at the top concentration
# How it was run: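 Cherry-picked compounds tested at several concentrations on A3G-eYFP/Vif HeLa cells for 24 hours; loss of Vif-driven degradation read as eYFP fluorescence by cytometric plate imaging, 488 nm excitation, 500-530 nm emission.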
# Potency means the concentration at half of the fitted maximal effect.
Compound,"activity, negative = fluorescence increase",Potency
N#C/C(=C\c1ccc(Cl)cc1)c1nc2ncccc2[nH]1,-4.68%,
Cc1ccc(S(=O)(=O)N2CCN(C(=O)CSC(=S)N3CCCC3)CC2)c(C)c1,2.82% [at 46.1 µM],
CCOc1ccc(NC(=O)N2CC=C(c3c[nH]c4ccccc34)CC2)cc1,-14.2% [at 46.1 µM],
COc1ccc(N/C=C/C(=O)c2cc(OC)c(OC)c(OC)c2)cc1,-17%,
CCCCCCc1cc2cc(-c3nnc(-c4ccccc4OC)o3)c(=O)oc2cc1O,,3.53 µM (active)
CC1(C(=O)NCc2cccs2)Cc2c(-c3ccc(C(N)=O)cc3)ccnc2O1 (stereo not given),-1.21%,
CN(C)c1ccc(/C=C/c2ccnc3c(Cl)ccc(Cl)c23)cc1,,9.2 µM (active)
CCN1CCc2c(sc(NC(=O)c3ccc(S(=O)(=O)N(CC)c4ccccc4)cc3)c2C(N)=O)C1,,17.7 µM (active)
FC(F)(F)c1ccccc1NC(=S)NN=C1CCCCCC1,-18% [at 46.1 µM],
O=C(Nc1nc2ccc(S(=O)(=O)N3CCCC3)cc2s1)C1CCCCC1,-0.031%,
Cc1cc(/C=C2\SC(=S)N(C)C2=O)c(C)n1-c1ccccc1O,,23.1 µM (active)
O=C(NC(=S)Nc1ccc(-c2ccccc2)cc1)c1ccccc1,7.46% [at 46.1 µM],
COc1ccccc1NC(=O)c1oc2ccccc2c1NC(=O)c1cccc(OC)c1OC,-11.2% [at 46.1 µM],
CN1C(=O)N(C)c2ccc(C=O)c3cccc1c23,0.629% [at 46.1 µM],
COc1ccccc1Nc1c2c(nc3ccc(NC(=O)c4ccc(N(C)C)cc4)cc13)CCCC2,-3.16% [at 46.1 µM],
Cc1ccc(N/C(N)=N/c2nc(CSc3nnc(C)s3)cc(=O)[nH]2)c(C)c1,-3.92%,
CC[n+]1c(/C=C/Nc2ccccc2)oc2ccc(OC)cc21,,20.6 µM (active)
COc1ccc(OC)c(NC(=O)c2sc3nc(Cc4ccccc4)cc(C(F)(F)F)c3c2N)c1,,4.61 µM (active)
CCOc1ccccc1OCC(=O)N/N=C(\C)Cc1ccc(OC)cc1,-7.08%,
c1ccc2c(c1)nc(N1CCOCC1)c1nnnn12,4.21% [at 46.1 µM],
COc1ccc(C(=O)C[n+]2cc(Br)cc3ccccc32)cc1,,20.6 µM (active)
CCn1cc2nc(SCC(=O)Nc3ccc(C)cc3C)n(Cc3ccc(C)cc3)c(=O)c2n1,-5.28% [at 46.1 µM],
COc1cc(C(=O)N2CC(=O)Nc3ccccc32)cc(OC)c1OC,-5.08%,
CCOc1ncccc1C(=O)OCc1ccc(C(=O)OC)cc1,-9.97%,
CCC(=O)Nc1nonc1-c1nc2ccccc2n1Cc1ccccc1,-3.53%,

Compound,"activity, negative = fluorescence increase",Potency
CCOC(=O)N1CCN(C(=O)c2ccccc2-c2ccccc2)CC1,-0.014%,
O=C(OCC12CC3CC(CC(C3)C1)C2)c1ccc(NCc2cc(O)ccc2O)cc1,1.57% [at 46.1 µM],
O=[N+]([O-])c1ccc(C2=NN(c3ccccc3)C(c3ccco3)C2)cc1 (stereo not given),,1.25 µM (active)
CC1CC(C)(C)Nc2ccc(OC(=O)c3ccco3)cc21 (stereo not given),,20.6 µM (active)
O=C(/C=C/c1ccco1)N1CCc2ccccc21,-6.03% [at 46.1 µM],
Cc1nnc(SCC(=O)NCc2ccccc2F)c2nn(-c3ccc(Cl)cc3)c(C)c12,-23.7% [at 46.1 µM],
CC(=O)Nc1cccc(-c2ccnc3c2CC(C)(C(=O)Nc2cccc(C(C)=O)c2)O3)c1 (stereo not given),-3.63%,
COc1ccc(S(=O)(=O)NCc2ccccn2)cc1NC(=O)c1ccccc1,-3.5%,
Cc1cc(/C=C2\SC(=Nc3ccccc3)NC2=O)c(C)n1-c1ccc(S(N)(=O)=O)cc1,-12.8%,
O=C(NCc1ccccc1)C1Cc2c(-c3cccc(F)c3)ccnc2O1 (stereo not given),-18%,
N#Cc1sc2nc(-c3cccs3)cc(-c3ccc(Cl)cc3)c2c1N,,15.8 µM (active)
CN1C2CCC1/C(=C/c1cccn1C)C(=O)/C2=C\c1cccn1C,,18.4 µM (active)
Nc1c(C(=O)Nc2ccc(S(=O)(=O)N3CCCC3)cc2)sc2nc3ccc(OC(F)(F)F)cc3cc12,,20.6 µM (active)
CC(=O)Nc1ccc(C2=CC(=O)C[C@H](c3ccc(Cl)cc3)C2)cc1,,18.4 µM (active)
O=C(/C=C/c1ccc(Cl)cc1)c1ccc([N+](=O)[O-])o1,-0.183%,
Cn1nnnc1SCc1nc2scc(-c3ccc(Cl)cc3)c2c(=O)[nH]1,-22.9% [at 46.1 µM],
CC(C)(C)OC(=O)NCc1ccc(NC(=O)c2nc[nH]c2C(=O)NCCCNC(=O)c2[nH]cnc2C(=O)Nc2ccc(CNC(=O)OC(C)(C)C)cc2)cc1,-19.8%,
CCOc1cc(/C=C(\C#N)c2nc(-c3cccs3)c(NC(C)=O)s2)ccc1O,,23.1 µM (active)
O=C(NN(c1ccccc1)c1ccccc1)c1ccc([N+](=O)[O-])o1,-13.6%,
O=C1S/C(=C/c2ccc(N3CCOCC3)o2)C(=O)N1Cc1ccc(F)cc1,,2.8 µM (active)
C=CCNC(=S)N/N=C(\C)c1ccc(OC)cc1,6.78% [at 46.1 µM],
CSc1ccccc1NC(=O)COC(=O)/C=C/c1ccco1,-3.36% [at 46.1 µM],
Nc1c(C(=O)N/N=C/c2ccc(F)cc2)oc2nc(-c3ccccc3)cc(-c3ccco3)c12,,12.5 µM (active)
N#Cc1c(NC(=O)/C=C/C(=O)O)sc2c1CCN(Cc1ccccc1)C2,-27.1% [at 46.1 µM],
COc1ccc2c(c1)c(/C=C/c1cc[n+](C)cc1)cn2C,,1.98 µM (active)
